Compound activity deposited in PubChem by The Scripps Research Institute Molecular Screening Center.
PAFAH2 FP inh = PAFAH2 (human) inhibition; recombinant PAFAH2, FP-rhodamine activity probe, fluorescence polarization; AID 492956; Q99487; hit rate 0.99% among 340,000; inhibition, % at 3.39 µM;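 active = inhibition above the mean over all tested compounds plus 3 SD, cut at about 30% in these data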;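 note: inhibitors block probe labeling of enzyme so polarization drops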
PAFAH1B3 inh = PAFAH1B3 (human) inhibition; Q15102; recombinant PAFAH1B3, FP-rhodamine probe, fluorescence polarization; inhibition, % at 3.39 µM; hit rate 0.28% among 340,000; AID 492972;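 active = inhibition above the screen-wide average of all tested compounds plus 3 SD, cut at about 25% in these data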
PP1 counter = PP1-alpha (human) inhibition in PP5 counter-screen. P62136. purified PP1alpha, OMFP fluorescence. inhibition, % at 6.7 µM. hit rate 0.9% among 320,000. AID 2235;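 active = inhibition above the mean inhibition of all tested compounds plus 3 SD, computed separately for each screening campaign, cut at about 15% in these data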
PP5 primary = PP5 (human) phosphatase inhibition; P53041; purified PP5c, OMFP substrate fluorescence; inhibition, % at 6.7 µM; hit rate 0.18% among 320,000; AID 1987;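 active = inhibition above the campaign's mean inhibition across all tested compounds plus 3 SD, cut at about 9.5% in these data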
Target sequence (P53041 whole entry, looked up): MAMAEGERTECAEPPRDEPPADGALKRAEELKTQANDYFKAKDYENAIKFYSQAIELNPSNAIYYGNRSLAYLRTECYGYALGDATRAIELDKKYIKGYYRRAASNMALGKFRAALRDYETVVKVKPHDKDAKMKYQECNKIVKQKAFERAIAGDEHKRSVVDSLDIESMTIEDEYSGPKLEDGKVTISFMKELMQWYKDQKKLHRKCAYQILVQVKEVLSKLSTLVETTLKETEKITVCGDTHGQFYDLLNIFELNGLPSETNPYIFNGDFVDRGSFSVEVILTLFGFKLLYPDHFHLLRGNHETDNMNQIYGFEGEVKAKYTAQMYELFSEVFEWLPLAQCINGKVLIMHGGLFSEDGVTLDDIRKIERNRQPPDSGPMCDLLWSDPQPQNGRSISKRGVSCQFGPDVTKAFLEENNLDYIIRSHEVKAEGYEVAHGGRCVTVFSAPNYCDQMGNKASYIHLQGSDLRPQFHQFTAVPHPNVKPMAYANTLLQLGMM
PAFAH1B2 inh = inhibitors of human PAFAH1B2. AID 492953. P68402. recombinant PAFAH1B2, FP-rhodamine activity probe, fluorescence polarization. inhibition, % at 3.39 µM. hit rate 1.2% among 340,000;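 active = inhibition above the mean of all tested compounds plus 3 SD, cut at about 24% in these data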
pPAFAH FP inh = inhibitors of human plasma PAF acetylhydrolase (pPAFAH) | Q13093 | recombinant pPAFAH, FP-rhodamine probe fluorescence polarization | inhibition, % at 3.39 µM | hit rate 1.5% among 330,000 | AID 463082;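 active = inhibition above the mean inhibition across the screen plus 3 SD, cut at about 25% in these data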;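 note: inhibitors block binding of the rhodamine activity-based probe so polarization drops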
PP1 inh confirm = confirmation of human PP1 phosphatase inhibitors | shares compounds with PP1 counter | purified PP1alpha, OMFP substrate fluorescence | inhibition, % at 6.7 µM | hit rate 52% among 1,900;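 active = mean PP1 inhibition above a set limit taken from the earlier primary screen, cut at about 15% in these data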
PP5 inh counter = inhibits human PP5 phosphatase in PP1 counter-screen. shares compounds with PP1 counter. purified PP5c, OMFP fluorescence. inhibition, % at 6.7 µM. hit rate 4% among 1,900. AID 2360;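 active = mean PP5 inhibition over triplicate wells above about 9.5% taken from the earlier PP1 screen, limit read from the data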
Numbers stand for hits. Rows were chosen to be rich in hits. Some 3.4% of all compounds tested hit in one or more screens of this group.

How did O=C(/C=C/c1ccc(Cl)cc1)NC(=S)Nc1ccc(NC(=O)c2ccco2)cc1 do in these assays?
PAFAH2 FP inh: inactive; PAFAH1B3 inh: inactive; PP1 counter: 21; PP5 primary: inactive; PAFAH1B2 inh: inactive; pPAFAH FP inh: inactive; PP1 inh confirm: 24; PP5 inh counter: inactive

Results for O=C(COC(=O)c1cccc(-n2cnnn2)c1)c1ccc(F)cc1 ?
PAFAH2 FP inh: inactive; PAFAH1B3 inh: inactive; PP1 counter: inactive; PP5 primary: inactive; PAFAH1B2 inh: inactive; pPAFAH FP inh: inactive

What do the screens show for `COc1ccc2nc3cc(Cl)ccc3c(Nc3cc(C(C)C)c(O)cc3C)c2c1`?
PAFAH2 FP inh: inactive; PAFAH1B3 inh: inactive; PP1 counter: 29; PP5 primary: inactive; PAFAH1B2 inh: inactive; pPAFAH FP inh: inactive; PP1 inh confirm: inactive; PP5 inh counter: inactive

What do the screens show for `O=C(Nc1nc2n(n1)C(c1ccc(Cl)cc1)CC(c1ccc(Cl)cc1)N2)c1ccco1` (stereo unspecified)?
PP1 counter: 23; PP5 primary: inactive; pPAFAH FP inh: inactive; PP1 inh confirm: 16; PP5 inh counter: inactive

Results for NC(=O)CC(NC(=O)Cc1ccc(Br)cc1)c1ccc(N2CCC(Br)CC2)c([N+](=O)[O-])c1 (stereo unspecified) ?
PAFAH2 FP inh: inactive; PAFAH1B3 inh: inactive; PP1 counter: 27.0; PP5 primary: inactive; PAFAH1B2 inh: inactive; pPAFAH FP inh: 26.1; PP1 inh confirm: 15.9; PP5 inh counter: inactive

Results for COc1cnc(-c2ccccn2)nc1Oc1cccc(Cl)c1 ?
PAFAH2 FP inh: inactive; PAFAH1B3 inh: inactive; PP1 counter: 52.6; PP5 primary: inactive; PAFAH1B2 inh: inactive; pPAFAH FP inh: inactive; PP1 inh confirm: 46.2; PP5 inh counter: inactive

Results for Cc1cccc(OCCOC(=O)CN2C(=O)NC3(CCCC3)C2=O)c1 ?
PAFAH2 FP inh: inactive; PAFAH1B3 inh: inactive; PP1 counter: inactive; PP5 primary: inactive; PAFAH1B2 inh: inactive; pPAFAH FP inh: inactive

What do the screens show for `COc1ccc(Oc2nc(-c3ccccn3)ncc2OC)cc1`?
PAFAH2 FP inh: inactive; PAFAH1B3 inh: inactive; PP1 counter: 21.5; PP5 primary: inactive; PAFAH1B2 inh: inactive; pPAFAH FP inh: inactive; PP1 inh confirm: 32.2; PP5 inh counter: inactive

Results for O=C(CNS(=O)(=O)c1ccc(Br)cc1Cl)OCC(=O)c1ccc[nH]1 ?
PAFAH2 FP inh: inactive; PAFAH1B3 inh: inactive; PP1 counter: 35; PP5 primary: inactive; PAFAH1B2 inh: inactive; pPAFAH FP inh: inactive; PP1 inh confirm: inactive; PP5 inh counter: inactive

What do the screens show for `CCOc1cc(Br)cc(/C=N/NC(=O)c2cccnc2)c1O`?
PAFAH2 FP inh: inactive; PAFAH1B3 inh: inactive; PP1 counter: 22.4; PP5 primary: inactive; PAFAH1B2 inh: inactive; pPAFAH FP inh: inactive; PP1 inh confirm: 18.6; PP5 inh counter: inactive

What do the screens show for `O=C(COC(=O)c1cc(S(=O)(=O)N2CCOCC2)ccc1F)Nc1ccc2c(c1)OCO2`?
PAFAH2 FP inh: inactive; PAFAH1B3 inh: inactive; PAFAH1B2 inh: inactive; pPAFAH FP inh: inactive

Results for CSc1ccc(C2C(C(=O)c3ccco3)=C(O)C(=O)N2c2nnc(SC)s2)cc1 (stereo unspecified) ?
PAFAH2 FP inh: inactive; PAFAH1B3 inh: inactive; PP1 counter: 20.0; PP5 primary: inactive; PAFAH1B2 inh: inactive; pPAFAH FP inh: inactive; PP1 inh confirm: 15.8; PP5 inh counter: inactive

How did COc1cccc(/C=C/C(=O)OCC(=O)Nc2nnc(-c3ccccc3)o2)c1 do in these assays?
PAFAH2 FP inh: inactive; PAFAH1B3 inh: inactive; PP1 counter: 38; PP5 primary: inactive; PAFAH1B2 inh: inactive; pPAFAH FP inh: inactive; PP1 inh confirm: 25; PP5 inh counter: inactive

How did N#CCSc1nc2ccc(N3CCCCC3)cc2c(=O)n1Cc1ccccc1 do in these assays?
PAFAH2 FP inh: inactive; PAFAH1B3 inh: inactive; PP1 counter: 23; PP5 primary: inactive; PAFAH1B2 inh: inactive; pPAFAH FP inh: inactive; PP1 inh confirm: 21; PP5 inh counter: inactive
